The sample as a whole holds a higher share of hits than the screen did.
Methyltransferases = Primary Screen for Target Class Profiling of Small Molecule Inhibitors of Methyltransferases. 25,000 tested, 3.9% active. purified enzyme, MTase-Glo SAH luminescence; stronger effect = lower value. calls only at 40 µM. AID 1745853, 2022; call rule not given here
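Each enzyme was assayed with SAM and its substrate. SAH formation detected by MTase-Glo luminescence; single-point 40 uM screen[…].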
Starred values were filed as active, the others as inactive. % is set by controls: 0 for no effect and ±100 for the full control effect.

How did CCOc1ccc(NC(=O)c2ncn3c2C(=O)N(C2CC2)C(C)(C(=O)NCc2ccc(F)cc2)C3)cc1 (stereo not drawn) do in these assays?
Methyltransferases: inactive

How did O=C(/C=C/c1ccc(O)cc1)OC[C@@]1(O)C=C[C@@H]2C(C(=O)O)=CO[C@@H](O[C@@H]3O[C@H](CO)[C@@H](O)[C@H](O)[C@H]3O)[C@@H]21 do in these assays?
Methyltransferases: active

How did Nc1ncnc2c1c(-c1cnc3[nH]ccc3c1)nn2C1CCCC1 do in these assays?
Methyltransferases: active

How did COc1ccc(CCNC(=O)CCc2nnc3n(Cc4ccc(F)cc4)c(=O)c4ccccc4n23)cc1OC do in these assays?
Methyltransferases: inactive

What do the screens show for `COc1ccc(-c2nn(-c3ccccc3C)cc2CN2CCCN(C)CC2)cc1F`?
Methyltransferases: inactive

How did C=C1C(O[C@@H]2O[C@H](CO)[C@@H](O)[C@H](O)[C@@H]2O)CC2C(C)(C)C(O)CCC2(C)C1CC/C(C)=C\CO (stereo partly drawn) do in these assays?
Methyltransferases: active

What do the screens show for `O=C(CCc1nnc2n(Cc3ccc(Cl)cc3)c(=O)c3ccccc3n12)N1CCC(Cc2ccccc2)CC1`?
Methyltransferases: inactive

How did CC1=CC(=O)CC(C)(C)C1(O)CCC(C)O (stereo not drawn) do in these assays?
Methyltransferases: active

Results for COc1cc(CC(COC2OC(CO)C(O)C(O)C2O)c2cc(/C=C/CO)cc(OC)c2O)ccc1O (stereo not drawn) ?
Methyltransferases: inactive

Results for NCCCNc1ccc(Nc2nccc(Nc3cc(C4CC4)[nH]n3)n2)cc1 ?
Methyltransferases: active

What do the screens show for `CCc1cccc(N2C(=O)c3cc(-c4ccccc4)nn3CC2(C)C(=O)NCc2ccccc2)c1` (stereo not drawn)?
Methyltransferases: inactive

How did CC(C)Cc1ccc(S(=O)(=O)NCCn2cnc3ccccc32)cc1 do in these assays?
Methyltransferases: inactive

How did COc1cccc(Cn2nc3n(Cc4ccc(C)cc4)c(=O)c4ccccc4n3c2=O)c1 do in these assays?
Methyltransferases: inactive

What do the screens show for `CN1C(=O)c2cc(C(=O)NC3CCCCCC3)nn2CC1(C)C(=O)NC1CCCCC1` (stereo not drawn)?
Methyltransferases: inactive

How did Cc1cc(O)c(-c2ccc([C@@H](C)CN(C)C)cc2)c2c1[nH]c(=O)c1sccc12 do in these assays?
Methyltransferases: active

What do the screens show for `C=Cc1ccc(CSc2nnc3n(CCCOC(C)C)c(=O)c4ccccc4n23)cc1`?
Methyltransferases: inactive

What do the screens show for `COc1ccc(CNC(=O)c2cc3n(n2)CC(C)(C(=O)NC2CCCCCC2)N(C)C3=O)cc1` (stereo not drawn)?
Methyltransferases: inactive

What do the screens show for `O=C(CCCc1nnc2n3nc(-c4ccccc4)nc3c3ccccc3n12)NCc1ccccc1`?
Methyltransferases: inactive

How did CCOC(=O)c1cc2n(n1)CC(C)(C(=O)NCc1ccc(F)cc1)N(c1ccc(C)cc1C)C2=O (stereo not drawn) do in these assays?
Methyltransferases: inactive

Results for CCc1cccc(N2C(=O)c3cc(C(=O)OC)nn3CC2(C)C(=O)NC2CCC(C)CC2)c1 (stereo not drawn) ?
Methyltransferases: inactive

What do the screens show for `CCCn1c(=O)c2ccc(C(=O)NC(C)C)cc2n2c(SCC(=O)c3ccccc3)nnc12`?
Methyltransferases: inactive

How did COC(=O)C1=COC(O[C@@H]2O[C@H](CO)[C@@H](O)[C@H](O)[C@H]2O)C2C(C)C(=O)CC12 (stereo partly drawn) do in these assays?
Methyltransferases: inactive

Results for COc1cc(C2Oc3c(OC)cc(CCCO)cc3C2CO)ccc1O (stereo not drawn) ?
Methyltransferases: active

How did COCCN1C(=O)c2cc(-c3ccc(OC)cc3)nn2CC1(C)C(=O)NCc1ccccc1OC (stereo not drawn) do in these assays?
Methyltransferases: inactive

Results for COc1ccc(N2CCN(C(=O)c3ccc4c(=O)nc5c(-c6ccccc6F)n[nH]n5c4c3)CC2)cc1 ?
Methyltransferases: inactive

What do the screens show for `CC1CCC(N2C(=O)c3cc4sccc4n3CC2(C)C(=O)NC2CCCCC2)CC1` (stereo not drawn)?
Methyltransferases: inactive

What do the screens show for `COc1ccc2cc3n(c2c1)CC(C)(C(=O)NC1CCCCC1)N(C1CCCCCC1)C3=O` (stereo not drawn)?
Methyltransferases: inactive

Results for CCOc1ccccc1CNC(=O)C(C)n1ccc2cc(S(=O)(=O)N3CCCC3)ccc21 (stereo not drawn) ?
Methyltransferases: inactive

Results for Cc1cc2c(cc3n2CC(C)(C(=O)NC2CCCCC2)N(Cc2ccccc2)C3=O)o1 (stereo not drawn) ?
Methyltransferases: inactive

How did Cc1ccc(Cn2c(=O)c3ccccc3n3c(=O)n(Cc4ccccc4Cl)nc23)cc1 do in these assays?
Methyltransferases: inactive
